Assay [1] can be described thus: CCTE_Shafer_MEA_dev_spike_duration_mean: CCTE's Neural Network Formation Assay for Mean Spike Duration, Shafer Lab (AID 2284051; active = hit-call score of the fitted dose curve at least 0.9, where 1 is the maximum; inactive = score below 0.9;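 also: mean network spike duration pooled as area under curve over DIV 5 to 12 recordings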;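 as to AC50: potency for a decrease in mean network spike duration versus DMSO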). The method, boiled down:
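Spontaneous activity was recorded on days 5, 7, 9 and 12 from rat cortical cultures grown on microelectrode arrays and dosed continuously from day 0, with media and compound renewed after the DIV 5 and 9 recordings. Network-spike duration was collapsed by area under the curve.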

A short description of assay [2]: CCTE_Shafer_MEA_dev_per_network_spike_spike_number_mean: CCTE's Neural Network Formation Assay for Mean Number of Spikes in a Network Spike, Shafer Lab (AID 2284053; active = hit-call score of the fitted dose curve at least 0.9, where 1 is the maximum; inactive = score below 0.9;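 as to AC50: fitted as decrease in spikes per network spike relative to DMSO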). The method, boiled down:
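Mean spike count within each network spike, taken in a 0.05 s window at its peak, was recorded on days 5, 7, 9 and 12 and integrated as trapezoidal area under the curve. Rat cortical cultures on MEA plates received continuous compound from day 0, refreshed at medium changes on DIV 5 and 9.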

The nature of assay [3]: CCTE_Shafer_MEA_dev_per_network_spike_spike_percent: CCTE's Neural Network Formation Assay for Percent of Spikes in a Network Spike, Shafer Lab (AID 2284054; active = hit-call score of the fitted dose curve at least 0.9, where 1 is the maximum; inactive = score below 0.9). The method, boiled down: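 Rat primary cortical neurons were grown on 48-well MEA plates (16 electrodes/well), exposed from plating day 0 through day 12, with treatment renewed on DIV 5 and 9. Percent of spikes within 0.05 s network-spike peaks was measured, summarised as AUC across days 5, 7, 9, 12.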

Assay [4] is described as follows: CCTE_Shafer_MEA_dev_LDH: CCTE's Lactate Dehydrogenase Assay for Cytotoxicity in the Neural Network Formation Assay, Shafer Lab (AID 2284068).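 Also: exposure for twelve days from plating with re-dosing on DIV 5 and 9.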 The method, boiled down:
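Primary rat cortical neurons were cultured on PEI-coated MEA plates and exposed from plating through day 12, with compound renewed at medium changes on DIV 5 and 9. LDH activity was read spectrophotometrically; loss of signal versus DMSO indicates reduced viability.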

Assay [5] can be described thus: CCTE_Shafer_MEA_acute_AB: CCTE's Alamar Blue Assay for Cytotoxicity in the Neural Acute Assay, Shafer Lab (AID 2284069).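 Also: active compounds lower the viability signal compared with DMSO wells.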 The method, boiled down:
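Resazurin reduction (CellTiter Blue, 1:6 in fresh medium) read at ex 544/em 590 nm marks viability loss relative to DMSO. Cells: primary rat cortical neuron networks on microelectrode arrays, treated after baseline recording at 13 or 15 days in vitro.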
Background: Resazurin is reduced to fluorescent resorufin, in cell work by metabolically active cells.

A short description of assay [6]: CCTE_Shafer_MEA_dev_AB: CCTE's Alamar Blue Assay for Cytotoxicity in the Neural Network Formation Assay, Shafer Lab (AID 2284083).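 Also: resazurin reduction fluorescence as viability of cultured neurons; twelve days of exposure from plating with re-dosing on DIV 5 and 9.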 The method, boiled down: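 Resazurin fluorescence, relative to DMSO, gauges viability after twelve days of exposure that began at plating of rat cortical neurons (1.5 x 10^5 cells/well, 48-well MEA); treatment renewed with full medium exchange on DIV 5 and 9.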

The test system of another assay is DIO2 (gene 1734). Put plainly: CCTE_GLTED_hDIO2: CCTE's human Deiodinase 2 (DIO2) Inhibition Assay, Great Lakes Toxicology and Ecology Division (GLTED) Lab (AID 2284050). As for the experimental part:
(§1) CCTE_GLTED_hDIO2 is a cell-free, single-readout assay designed to test the inhibitory activity of chemicals toward human iodothyronine Deiodinase type 2 (DIO2) enzyme. Enzyme is incubated in presence of test chemical for 3 hours during which uninhibited enzyme liberates free iodide from substrate. Free iodide is measured in a second step using the Sandell-Kolthoff method.CCTE_GLTED_hDIO2 is the assay component measured from the CCTE_GLTED_hDIO2 assay. It is designed to make measurements of enzyme activity, a form of enzyme reporter, as detected with absorbance signals by spectrophotometry.Data from the assay component CCTE_GLTED_hDIO2 was analyzed into 1 assay endpoint. This assay endpoint, CCTE_GLTED_hDIO2, was analyzed in the positive analysis fitting direction relative to DMSO as the negative control and baseline of activity. Using a type of enzyme reporter, loss-of-signal activity can be used to understand changes in the enzymatic activity as they relate to the gene DIO2. Furthermore, this assay endpoint can be referred to as a primary readout, because the performed assay has only produced 1 assay endpoint. To generalize the intended target to other relatable targets, this assay endpoint is annotated to the 'deiodinase' intended target family, where the subfamily is 'deiodinase Type 2'.
(§2) Human deiodinase type 2 (hDIO2) assay, developed at Great Lakes Toxicology and Ecology Division (GLTED) within the EPA's Center for Computational Toxicology and Exposure (CCTE), is designed to test the chemicals' ability to inhibit DIO2. Assay is based on iodide release measured by the Sandell-Kolthoff method and is run in 96-well plate format with assay plates run in triplicate (n=3). The method used for the deiodinase assay was largely based on Renko et al. (2012, 2015). These works describe the utilization of the SK reaction to measure deiodinase-liberated iodide in a 96-well-plate format. The SK reaction is based on the reduction of the yellow-colored cerium IV to the non-colored cerium III by arsenic, with the rate of this reaction increased in the presence of iodide in a concentration-dependent manner (Sandell and Kolthoff, 1937). Iodinated test chemicals can interfere as competitive inhibitors, or if the stock chemical has contaminating free-iodide present. Other chemicals, e.g.: nitrite, iron, and thiocyanate can interfere with the Sandell-Kolthoff reaction (see Sandell and Kolthoff, 1937).

In the next assay the test system is DIO3 (gene 1735). Put plainly: CCTE_GLTED_hDIO3: CCTE's human Deiodinase 3 (DIO3) Inhibition Assay, Great Lakes Toxicology and Ecology Division (GLTED) Lab (AID 2284055).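 As to AC50: potency is for inhibition seen as loss of released iodide signal.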 The protocol: as §1, with “CCTE_GLTED_hDIO3” for “CCTE_GLTED_hDIO2”, “3 (DIO3)” for “2 (DIO2)”, “method.CCTE_GLTED_hDIO3” for “method.CCTE_GLTED_hDIO2”, “CCTE_GLTED_hDIO3,” for “CCTE_GLTED_hDIO2,”, “DIO3.” for “DIO2.”, “3'.” for “2'.”
as §2, with “[…]” for “2 (hDIO2)”, “DIO3. Assay uses human deiodinase type 3 (DIO3) enzyme produced with adenovirus expression system.” for “DIO2.”

Assay [7] is described as follows: UKN5_HCS_SBAD2_cell_viability: Viability Assessment in the University of Konstanz (UKN) Leist Lab Neurite Outgrowth Assay in human iPSC-derived immature Dorsal Root Ganglia Neurons (UKN5) (AID 2284056; active = hit-call score of the fitted dose curve at least 0.9, where 1 is the maximum; inactive = score below 0.9). The method, boiled down: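 iPSC-derived immature peripheral neurons (SBAD2) seeded on Matrigel with CHIR99021, SU5402 and DAPT, dosed 1 h later for 24 h. Viability from Hoechst H-33342 and calcein-AM live staining, high-content imaging; bidirectional fit versus DMSO.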

Assay [8] is described as follows: UKN5_HCS_SBAD2_neurite_outgrowth: University of Konstanz (UKN) Leist Lab Neurite Outgrowth Assay in human iPSC-derived immature Dorsal Root Ganglia Neurons (UKN5) (AID 2284070; active = hit-call score of the fitted dose curve at least 0.9, where 1 is the maximum; inactive = score below 0.9). Conditions: actives raise or lower the signal. The method, boiled down:
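Human iPSC-derived immature DRG neurons (SBAD2) on Matrigel with CHIR99021 (1.5 uM), SU5402 (5 uM), DAPT (5 uM); compounds added 1 h post-seeding for 24 h. Calcein-AM neurite area imaged; bidirectional fit vs DMSO.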

Molecules are shown by their SMILES. Several values for one entry are separate records, joined by “and”; a condition that tells them apart may be missing. Equal entries are not always repeated. Inconclusive results are not listed. Activity calls are given as the source filed them. The calls were made as follows, unless noted: active = hit-call score of the fitted dose curve at least 0.9, where 1 is the maximum; inconclusive = response in the unintended direction; inactive = score below 0.9.

`COC(=O)N(OC)c1ccccc1COc1ccn(-c2ccc(Cl)cc2)n1`: the AC50 was 88.7 nM (active) and 9.7 nM (active) in assay [1]; 82.2 nM (active) and 11 nM (active) in assay [2]; 157 nM (active) and 13.6 nM (active) in [3]; 54.7 nM (active) and 5.99 nM (active) in assay [4]; 120 nM (active) and 25.3 nM (active) in [6]. Besides, in [5], the call was inactive.
Take `Cc1c(F)c(F)c(COC(=O)C2C(/C=C(\Cl)C(F)(F)F)C2(C)C)c(F)c1F` (stereo not drawn): the AC50 in [1] was 2.15 µM (active); in [2] it was 1.98 µM (active); in assay [3] it was 1.45 µM (active); in assay [4] it was 18 µM (active); in [6] it was 17.4 µM (active). The compound was called inactive in assay [5].
On to `CS/C(C)=N/OC(=O)N(C)SN(C)C(=O)O/N=C(\C)SC`, for which the compound was called inactive in assay [5].
With `N#Cc1nn(-c2c(Cl)cc(C(F)(F)F)cc2Cl)c(N)c1S(=O)C(F)(F)F` (stereo not drawn), the concentration at half-maximal activity (AC50) was 29.6 µM (active) in the assay with DIO2 (gene 1734), 4.41 µM (active) in [3], 1.13 µM (active) in the assay with DIO3 (gene 1735) and 23.8 µM (active) in assay [4]. Also, the compound was classed as inactive in assay [1], in assay [2], in assay [5] and in [6].
On to `Cc1ccc(-c2c(Cl)nc(C#N)n2S(=O)(=O)N(C)C)cc1`, for which the AC50 in the assay on DIO2 (gene 1734) was 81.8 µM (active); in assay [1], 29.7 µM (active); in assay [2], 14.4 µM (active); in assay [4] it was 30.3 µM (active); in assay [6], 50 µM (active). Moreover, the compound was called inactive (in assay [3]; with DIO3 (gene 1735); in [5]).
Take `CNC(=O)ON=CC(C)(C)SC`: the outcome in [1], in assay [3], in assay [4], in [5] and in assay [6] was inactive. Besides, the half-maximal activity concentration (AC50) in [2] was 0.549 µM (active).
Turning to `CCCCNC(=O)OCC#CI`, the AC50 in assay [1] is 3.81 µM (active) and 1.12 µM (active); in [2], 2.76 µM (active) and 1.55 µM (active); in [3] it was 2.91 µM (active) and 1.17 µM (active); in assay [4], 3.84 µM (active) and 1.13 µM (active); in assay [6], 3.1 µM (active) and 1.55 µM (active). Further, in assay [5], the outcome was inactive.
As to `CC(Oc1ccc(Cl)cc1Cl)C(=O)O` (stereo not drawn), the compound was called inactive in [5].
Same read-out and setting: under `CC(C)Oc1cc(-n2nc(C(C)(C)C)oc2=O)c(Cl)cc1Cl` stands “inactive”; under `CCOP(=S)(OCC)SCn1c(=O)oc2cc(Cl)ccc21`, “inactive”.
With `CCCCOC(=O)c1ccccc1C(=O)OCCCC`, the figures for the half-maximal activity concentration (AC50) in [1], in [2] and in assay [4] were 50 µM (active), 72.1 µM (active) and 50 µM (active), respectively. For the same compound, the result in [3] and in assay [6] was inactive.
Turning to `O=C(O)c1nc(Cl)ccc1Cl`, the outcome in assay [5] was inactive.
Turning to `CCCCNC(=O)n1c(NC(=O)OC)nc2ccccc21`, the call in assay [1], in [3], in assay [7] and in [6] was inactive. For the same compound, the figures for the half-maximal activity concentration (AC50) in assay [2] and in assay [8] were 15 µM (active) and 7.98 µM (active), respectively.
Regarding `CCNc1nc(Cl)nc(NC(C)C)n1`, the outcome (in the assay on DIO2 (gene 1734); in [1]; in assay [2]; in assay [3]; in [5]) was inactive. In addition, the AC50 in the assay on DIO3 (gene 1735) was 21.7 µM (active).
`CN(C)C(=S)SSC(=S)N(C)C`: the AC50 in the assay on DIO2 (gene 1734) is 55.7 µM (active); in assay [1], 0.00527 µM (active); in assay [2], 0.00976 µM (active); in assay [3], 0.00821 µM (active); with DIO3 (gene 1735), 43.1 µM (active); in assay [4], 0.00506 µM (active). The AC50 in assay [6] was 0.012 µM (active).
Take `N#CC(CCc1ccc(Cl)cc1)(Cn1cncn1)c1ccccc1` (stereo not drawn): the call in [5] was inactive.
In the case of `CCCN(CCC)c1c([N+](=O)[O-])cc(S(N)(=O)=O)cc1[N+](=O)[O-]`, the values for the concentration at half-maximal activity (AC50) in the assay on DIO2 (gene 1734) and in the assay on DIO3 (gene 1735) were 141 µM (active) and 160 µM (active), respectively. The compound was called inactive in [5].
With `COP(N)(=O)SC` (stereo not drawn), the compound was classed as inactive in [1], in [2], in assay [3], in assay [4] and in assay [6].

By AC50 is commonly meant the concentration giving half of the maximal activity seen.
